The values below come from PubChem BioAssay (NCATS).

Experiment [1] can be described thus: qHTS for identification of novel therapeutic agents for treatment of microphthalmiaassociated transcription factor (MiT) renal cell carcinoma (RCC) (AID 1963991; calls by dose curve). As to conditions: CellTiter-Glo, 48 h; for z-score: stronger effect = lower value; for Potency: active = Z-AUC below -0.8 in all three lines. An outline of the steps:
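Three TFE3-fusion RCC cell lines (UOK109, UOK124, UOK145), 500 cells/well, were exposed to the 1912-compound MIPE 4.0 library for 48 hours at 37 C. Viability was read by CellTiter-Glo luminescence, normalised to DMSO (100%) and empty wells (0%), with 11-concentration curve fits.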

The nature of experiment [2]: qHTS profiling for inhibitors of Plasmodium falciparum proliferation (AID 504749). Further: nearly all actives have a fitted effect of over 60% in size. As to conditions: P. falciparum in erythrocytes, SYBR Green DNA, 72 h. The gist of the method: (§1)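 P. falciparum-infected erythrocytes (0.3% parasitemia, 2.5% hematocrit) incubated with compound 72 h at 37 C, 5% CO2. Parasite DNA detected by SYBR Green after lysis, overnight at room temperature; normalised to 0.29 uM artemisinin and DMSO.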

Experiment [3] relates to 3D7. The description is as above. To be noted: P. falciparum in erythrocytes, SYBR Green DNA, 72 h; series mostly up to 28.7 µM. The gist of the method:
as §1

In experiment [4] the test system is 7G8. The experiment is described as above. To be noted: P. falciparum in erythrocytes, SYBR Green DNA, 72 h; series mostly up to 28.7 µM. An outline of the steps: as §1
Experiment [5] deals with AA1029. The description is as above. To be noted: P. falciparum in erythrocytes, SYBR Green DNA, 72 h; series mostly up to 28.7 µM. The gist of the method: as §1
Experiment [6] relates to AS120. The description is as above. As to conditions: P. falciparum in erythrocytes, SYBR Green DNA, 72 h; series mostly up to 28.7 µM. The gist of the method:
as §1

The test system of experiment [7] is ATS95. Described as above. To be noted: P. falciparum in erythrocytes, SYBR Green DNA, 72 h; series mostly up to 28.7 µM. An outline of the steps: as §1
Experiment [8] concerns C2A. Described as above. To be noted: P. falciparum in erythrocytes, SYBR Green DNA, 72 h; series mostly up to 28.7 µM. An outline of the steps:
as §1

Experiment [9] concerns CP185. The description is as above. To be noted: P. falciparum in erythrocytes, SYBR Green DNA, 72 h; series mostly up to 28.7 µM. The gist of the method:
as §1

For experiment [10], the system named is CP191. Described as above. As to conditions: P. falciparum in erythrocytes, SYBR Green DNA, 72 h; series mostly up to 28.7 µM. The gist of the method:
as §1

The test system of experiment [11] is CP192. The description is as above. To be noted: P. falciparum in erythrocytes, SYBR Green DNA, 72 h; series mostly up to 28.7 µM. An outline of the steps:
as §1

Experiment [12] deals with CP194. The experiment is described as above. To be noted: P. falciparum in erythrocytes, SYBR Green DNA, 72 h; series mostly up to 28.7 µM. The gist of the method: as §1
Experiment [13] concerns CP201. The description is as above. As to conditions: P. falciparum in erythrocytes, SYBR Green DNA, 72 h; series mostly up to 28.7 µM. An outline of the steps:
as §1

Experiment [14] relates to CP217. The experiment is described as above. As to conditions: P. falciparum in erythrocytes, SYBR Green DNA, 72 h; series mostly up to 28.7 µM. An outline of the steps:
as §1

Experiment [15] deals with CP237. The description is as above. To be noted: P. falciparum in erythrocytes, SYBR Green DNA, 72 h; series mostly up to 28.7 µM. An outline of the steps:
as §1

The mark [16] stands for this setting: TFE3-RCC UOK109 viability, measured here: UOK109 Z-AUC.
[17] abbreviates: TFE3-RCC viability, measured here: UOK124 Z-AUC.
The mark [18] stands for this setting: TFE3-RCC viability, measured here: UOK145 Z-AUC.

Results filed as inconclusive are left out. Active and inactive are the calls of the source. Unless noted, the call rests on the fitted dose curve; in most records, active means well fitted inhibition curve with a large enough effect; inconclusive means small, poorly fitted or top-dose-only effect; inactive means flat fitted curve, though single readings scatter.
Potency means the concentration at half of the fitted maximal effect.

As for `CCCCCCCCCCCC(CC1OC(=O)C1CCCCCC)OC(=O)C(CC(C)C)NC=O` (centres undefined), the z-score in experiment [1] (setting [16]) was 0.558; in [1] (setting [17]), -0.129; in experiment [1] (setting [18]), 0.669. The Potency is 355 nM (active) in experiment [2] (parasite line A); 708 nM (active) in [2] (parasite line B); 1120 nM (active) in experiment [3]; 2510 nM (active) in experiment [4]; 447 nM (active) in experiment [5]; 316 nM (active) in [6]. The Potency in experiment [7] is 794 nM (active); in experiment [8] it was 562 nM (active); in experiment [9] it was 708 nM (active); in experiment [10], 562 nM (active); in experiment [12], 9530 nM (active); in experiment [14], 2240 nM (active). The Potency in experiment [15] was 794 nM (active). Moreover, the Potency result in experiment [11] and in experiment [13] was “inactive” throughout.

As to `CC(=O)N1CCN(c2ccc(OCc3nn(C)c(C)c3-c3cccc4c(CCCOc5cccc6ccccc56)c(C(=O)O)n(Cc5cccnc5)c34)cc2)CC1`, the Potency in [1] (TFE3-RCC UOK109 viability) was 935 nM (active). In addition, the z-score in [1] (setting [16]) is -1.06; in experiment [1] (setting [17]), -1.35; in [1] (setting [18]) it was -1.45.

Take `C[C@H]1O[C@H](O[C@H]2[C@H](O)[C@@H](O)[C@@H](O[C@H]3[C@H](O)[C@@H](O)C(O)O[C@H]3CO)O[C@H]2CO)[C@H](O)[C@@H](O)[C@H]1N[C@H]1C=C(CO)[C@@H](O)[C@H](O)[C@@H]1O` (some centres undefined): the values for the z-score in [1] (setting [16]), in experiment [1] (setting [17]) and in experiment [1] (setting [18]) were 0.975, 0.169 and 1.64, respectively.

As for `C=C1CCC2[C@](C)(CO)C(O)CC[C@]2(C)C1CC=C1C(=O)OCC1O` (some centres undefined), the figures for the z-score in experiment [1] (setting [16]), in [1] (setting [17]) and in experiment [1] (setting [18]) were 0.432, -0.457 and 1.09, respectively.

With `O=C1NC(=O)[C@@H](c2cn3c4c(cccc24)CCC3)[C@H]1c1c[nH]c2ccccc12`, the Potency in experiment [1] (TFE3-RCC UOK109 viability) is 935 nM (active). In addition, the z-score was -1.28 in [1] (setting [16]), -0.931 in experiment [1] (setting [17]) and -1.11 in experiment [1] (setting [18]).

On to `Cc1cn([C@@H]2O[C@H](CO)[C@@H](O)[C@H]2F)c(=O)[nH]c1=O`, for which the z-score in [1] (setting [16]) is 0.17; in [1] (setting [17]), 0.993; in [1] (setting [18]), 0.494.

In the case of `CCN(CC)CCNC(=O)c1c(C)[nH]c(C=C2C(=O)Nc3ccc(F)cc32)c1C`, the Potency in experiment [1] (TFE3-RCC UOK109 viability) is 34000 nM (active). In addition, the z-score was -1.15 in [1] (setting [16]), -1.68 in experiment [1] (setting [17]) and -1.38 in experiment [1] (setting [18]).
